Data published in PubChem BioAssay (NCATS).
Records with an inconclusive call do not appear. The source made the active and inactive calls. The call rests on the fitted dose curve; in most records, active means well fitted curve in the direction sought with a large enough effect; inconclusive means small, poorly fitted or top-dose-only effect, or another doubt; inactive means no such curve, though single readings can be large; an effect the other way counts as inactive or inconclusive.

Experiments:
[1] = target: Luciferin 4-monooxygenase (Photinus pyralis) (UniProt P08659); experiment: Primary firefly luciferase (FLuc) qHTS assay for identification of artifact compounds. (AID 1845220); further: nearly all actives have a fitted effect of over 60% in size
Outline: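 In this counter-screen for luciferase artifacts, test compounds met substrate (10 uM each luciferin and ATP) before 10 nM enzyme started the reaction. Light output was measured 5 min later.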

[2] = Primary fluorescence-based thiol-reactive (MSTI) qHTS assay for identification of artifact compounds. (AID 1845221); further: nearly all actives have a fitted effect of over 65% in size; further: potency means the concentration at half of the fitted maximal effect;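 on activity change, negative = thiol reactive: series mostly up to about 54 µM; thiol-reactive compounds lower the probe fluorescence signal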
Outline: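 Curve-fitted percent inhibition (4-parameter Hill) derived from fluorescence, Ex 525/Em 598 nm, scaled with Acetyl-MSTI and MSTI; 1 h incubation at room temperature.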

[3] = test system: Nanoluciferase (engineered Oplophorus gracilirostris luciferase); experiment: Primary Nanoluciferase (NLuc) qHTS assay for identification of artifact compounds. (AID 1845222);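 further: NLuc secreted into diluted conditioned medium of S16 cells; series mostly up to about 54 µM; 0% = DMSO and -100% = no enzyme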
Outline: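 Using secreted nanoluciferase in S16 culture medium (0.22 um filtered, 1:55 dilution), compounds were preincubated 15 min at RT. Signal was generated with Nano-Glo reagent (1:100) over 5 min.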

[4] = Primary redox qHTS assay for identification of artifact compounds. (AID 1845223);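 further: 0% = DMSO and 100% = reference compound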
Outline: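 Redox-cycling detection via DTT (250 uM final) oxidation coupled to Amplex Red (25 uM)/HRP (250 mU/mL) in HBSS. 15 min preincubation plus 30 min after DTT, room temperature. Ex/Em 525/598 nm; 4-parameter Hill fit against DMSO and 10 uM DA3003.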

[5] = target: Cytochrome P450 3A4 (Homo sapiens) (UniProt P08684); experiment: qHTS for inhibitors of CYP3A4 against the NCATS DSHEA and TCM libraries (AID 1919971);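 further: on the % scale 0 is the no-effect control and ±100 the full control effect; inhibition lowers luminescence from luciferin made by CYP3A4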
Cytochrome P450 3A4 (Homo sapiens), sequence (P08684 whole entry, looked up, canonical isoform): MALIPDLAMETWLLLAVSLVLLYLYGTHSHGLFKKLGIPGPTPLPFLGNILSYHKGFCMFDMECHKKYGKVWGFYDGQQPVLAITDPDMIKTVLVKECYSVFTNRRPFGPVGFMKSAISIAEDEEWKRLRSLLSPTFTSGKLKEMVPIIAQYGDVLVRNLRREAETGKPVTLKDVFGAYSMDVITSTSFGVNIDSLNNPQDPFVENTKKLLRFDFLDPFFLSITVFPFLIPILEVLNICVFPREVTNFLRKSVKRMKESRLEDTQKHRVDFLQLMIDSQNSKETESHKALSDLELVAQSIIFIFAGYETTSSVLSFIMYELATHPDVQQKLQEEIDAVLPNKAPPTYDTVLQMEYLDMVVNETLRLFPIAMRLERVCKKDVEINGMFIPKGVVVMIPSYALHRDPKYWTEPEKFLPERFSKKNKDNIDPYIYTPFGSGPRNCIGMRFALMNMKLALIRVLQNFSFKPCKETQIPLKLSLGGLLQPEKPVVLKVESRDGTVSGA
Outline: (§1)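 Concentration-response screening with isoform-matched pro-luciferin substrates. The CYP reaction was initiated by NADPH regenerating solution and ran 30-45 min in darkness at room temperature.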

[6] = target: Cytochrome P450 2C9 (Homo sapiens) (UniProt P11712); experiment: qHTS for inhibitors of CYP2C9 against the NCATS DSHEA and TCM libraries (AID 1919973);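 further: luminogenic pro-luciferin CYP2C9 substrate turned into luciferin with NADPH regeneration; series mostly up to about 34 µM; on the % scale 0 is the no-effect control and ±100 the full control effect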
Cytochrome P450 2C9 (Homo sapiens), sequence (P11712 whole entry, looked up): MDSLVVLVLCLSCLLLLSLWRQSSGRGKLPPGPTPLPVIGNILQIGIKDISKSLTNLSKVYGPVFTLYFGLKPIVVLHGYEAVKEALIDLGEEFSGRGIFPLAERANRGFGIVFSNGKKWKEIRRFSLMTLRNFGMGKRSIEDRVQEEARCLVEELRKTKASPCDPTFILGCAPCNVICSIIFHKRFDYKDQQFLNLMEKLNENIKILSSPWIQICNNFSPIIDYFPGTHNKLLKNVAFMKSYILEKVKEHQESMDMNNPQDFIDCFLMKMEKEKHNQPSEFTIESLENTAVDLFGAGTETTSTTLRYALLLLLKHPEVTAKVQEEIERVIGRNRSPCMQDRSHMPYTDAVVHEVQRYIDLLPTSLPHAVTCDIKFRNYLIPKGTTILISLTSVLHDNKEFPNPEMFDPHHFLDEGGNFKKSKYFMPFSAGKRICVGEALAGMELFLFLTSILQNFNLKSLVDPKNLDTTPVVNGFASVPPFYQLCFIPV
Outline: as §1

[7] = target: Cytochrome P450 2C19 (Homo sapiens) (UniProt P33261); experiment: qHTS for inhibitors of CYP2C19 against the NCATS DSHEA and TCM libraries (AID 1919974);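 further: luminescence from luciferin released by CYP2C19 oxidation of a pro-luciferin substrate; potency means the concentration at half of the fitted maximal effect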
Cytochrome P450 2C19 (Homo sapiens), sequence (P33261 whole entry, looked up): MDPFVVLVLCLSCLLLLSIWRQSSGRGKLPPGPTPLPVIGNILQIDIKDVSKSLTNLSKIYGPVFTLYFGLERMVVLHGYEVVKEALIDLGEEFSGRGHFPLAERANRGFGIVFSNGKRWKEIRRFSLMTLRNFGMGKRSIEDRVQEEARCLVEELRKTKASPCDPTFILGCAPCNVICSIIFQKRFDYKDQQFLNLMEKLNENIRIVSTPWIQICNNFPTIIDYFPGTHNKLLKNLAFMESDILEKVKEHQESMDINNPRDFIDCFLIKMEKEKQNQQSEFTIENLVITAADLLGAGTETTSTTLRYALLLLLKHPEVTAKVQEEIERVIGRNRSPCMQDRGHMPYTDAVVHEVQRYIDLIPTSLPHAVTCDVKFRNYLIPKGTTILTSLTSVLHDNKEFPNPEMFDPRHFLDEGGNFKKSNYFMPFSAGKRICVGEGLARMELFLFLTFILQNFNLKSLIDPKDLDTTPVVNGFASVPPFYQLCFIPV
Outline: as §1

[8] = KB-3-1 P-gp reporter qHTS against the NCATS DSHEA and TCM libraries (AID 1919975); further: 0% is about no effect
Outline: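 Cell viability qHTS: 500 KB-3-1 cells/well, substances in titration, ~72 h, 37C; luminescent CellTiter-Glo read.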

[9] = KB-8-5-11 P-gp reporter qHTS against the NCATS DSHEA and TCM libraries (AID 1919977); further: 0% is about no effect
Outline: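 Viability of drug-resistant KB-8-5-11 cells is measured by CellTiter-Glo luminescence following roughly 72 h treatment at 37C. Substances were titrated, with bortezomib as intraplate control.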

[10] = qHTS Counterscreen for compound interference against the NCATS DSHEA and TCM libraries (AID 1919978); conditions: firefly luciferase detection reagent interference, luminescence;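 further: compounds preincubated with 1 µM D-luciferin or buffer before detection reagent; % of control where 0% means no effect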
Outline: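 Interference check: test samples were incubated with D-luciferin (final 1 uM) or buffer only for 15 min, room temperature, in a qHTS titration up to 39.8 uM, then developed with detection reagent and read by luminescence.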

[11] = Dual reporter qHTS for agonist of Pregnane X Receptor (hPXR) against the NCATS DSHEA and TCM libraries: Fluorescence readout (AID 1920058); further: 0% is about no effect
Outline: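 Cells were plated at 2000 per well and allowed to attach for 5 h. Test substances were pinned in and incubated roughly 24 h. CellTiter-Fluor was then added and fluorescence measured after 1 h.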

[12] = target: Nuclear receptor subfamily 1 group I member 2 (Homo sapiens) (UniProt O75469); experiment: Dual reporter qHTS for agonist of Pregnane X Receptor (hPXR) against the NCATS DSHEA and TCM libraries: Luminescence readout (AID 1920059); further: 0% is about no effect
Nuclear receptor subfamily 1 group I member 2 (Homo sapiens), sequence (O75469 whole entry, looked up): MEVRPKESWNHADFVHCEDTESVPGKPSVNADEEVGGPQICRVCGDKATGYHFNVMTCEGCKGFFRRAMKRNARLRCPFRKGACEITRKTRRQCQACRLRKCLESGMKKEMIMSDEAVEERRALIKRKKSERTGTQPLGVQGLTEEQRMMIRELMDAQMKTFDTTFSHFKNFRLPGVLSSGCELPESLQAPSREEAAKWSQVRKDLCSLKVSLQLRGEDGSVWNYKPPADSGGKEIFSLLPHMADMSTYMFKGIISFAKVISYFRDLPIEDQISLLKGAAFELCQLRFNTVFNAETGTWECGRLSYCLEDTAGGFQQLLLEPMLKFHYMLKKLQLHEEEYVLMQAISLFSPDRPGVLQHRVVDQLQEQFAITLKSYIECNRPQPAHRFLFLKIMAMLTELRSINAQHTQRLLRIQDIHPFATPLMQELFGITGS
Outline: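 hPXR-LucHepG2 cells in phenol red-free DMEM with 5% charcoal-stripped FBS, 2000 cells/well, attached 5 h, then exposed 24 h at 37C to compounds; rifampicin as positive agonist control (2.8 nM–92 uM). Luciferase luminescence read.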

[13] = target: Nuclear receptor subfamily 1 group I member 2 (Homo sapiens) (UniProt O75469); experiment: Dual reporter qHTS for antagonist of Pregnane X Receptor (hPXR) against the NCATS DSHEA and TCM libraries: Luminescence Readout (AID 1920060);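 further: HepG2 cells carrying hPXR luciferase reporter stimulated with rifampicin at 2 µM; 0% is about no effect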
Outline: (§2)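 Antagonist mode: rifampicin 2 uM final co-added with compounds to hPXR-LucHepG2 cells for 24 h at 37C. Viability by CellTiter-Fluor, Ex/Em 405/540 nm, 1 h; reporter by ONE-Glo luminescence.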

[14] = Dual reporter qHTS for antagonist of Pregnane X Receptor (hPXR) against the NCATS DSHEA and TCM libraries: Fluorescence Readout (AID 1920061); further: 0% is about no effect
Outline: as §2

CC(C)(C)c1cc(C(C)(C)C)c2c(c1)C(O)(C(F)(F)F)C(=O)O2 (stereo not drawn)
inactive: Potency [1] | outcome [3]
active: Potency [2] 9.47 µM

C[C@H](NC(=O)Cc1cc(F)cc(F)c1)C(=O)N[C@@H]1N=C(c2ccccc2)c2ccccc2N(C)C1=O
inactive: Potency [1] | Potency [2] | outcome [3] | outcome [4]

CN(C)CCc1c[nH]c2ccc(CN3CCN(C)S3(=O)=O)cc12
inactive: Potency [1] | Potency [2] | outcome [3] | outcome [4]

C/C=C(\C)C(=O)OC1C(C)OC(OC2C(C)OC(OC3CCC4(C)C(=CCC5C4CCC4(C)C(C(C)OC6OC(COC7OC(CO)C(O)C(O)C7O)C(O)C(O)C6O)CCC54O)C3)CC2OC)C(O)C1OC (stereo not drawn)
inactive: outcome [1] inactive [at 11.6 µM] | activity change, negative = thiol reactive [2] 16.4% [at 11.5 µM] | activity, negative = inhibition [3] 0% [at 11.6 µM] | redox activity (% of DA3003) [4] -7.77% [at 11.5 µM]

N#CC(OC1OC(COC2OC(CO)C(O)C(O)C2O)C(O)C(O)C1O)c1ccccc1 (stereo not drawn)
inactive: Potency [1] | Potency [2] | outcome [3] | outcome [4]

C[C@@](O)(COc1ccc(C#N)cc1)C(=O)Nc1ccc(C#N)c(C(F)(F)F)c1
inactive: Potency [2] | outcome [3] | outcome [4]

C[C@H]1O[C@@H](O[C@H]2C[C@@H](O)[C@]3(CO)C4C(CC[C@]3(O)C2)[C@@]2(O)CC[C@H](C3=CC(=O)OC3)[C@@]2(C)C[C@H]4O)[C@@H](O)[C@@H](O)[C@H]1O (stereo partly drawn)
inactive: Potency [1] | Potency [2] | outcome [3] | outcome [4]

C=C(C)[C@H]1O[C@H]2CC[C@@]3(C)[C@@](O)(CC[C@H]4[C@@H]5OC(C)(C)[C@H]6C[C@@H]7C(=C)Cc8c(Cl)cc9[nH]c(c5c9c8[C@@]76O)[C@@]43C)[C@]23O[C@@H]3[C@H]1O
inactive: Potency [1] | outcome [3] | outcome [4]
active: Potency [2] 6.3 µM

COC1=CC(=O)O[C@@H](/C=C/c2ccccc2)C1
inactive: Potency [1] | Potency [2] | outcome [3] | outcome [4] | outcome [5] | outcome [6] | outcome [8] | outcome [9] | max response [10] -0.203% | outcome [11] | outcome [12] | outcome [13] | outcome [14]
active: Potency [7] 14.1 µM

COC1CC(OC2CCC3(C)C(=CCC4C3CCC3(C)C(C(C)OC5OC(COC6OC(CO)C(O)C(O)C6O)C(O)C(O)C5O)CCC43O)C2)OC(C)C1OC1OC(C)C(O)C(OC)C1O (stereo not drawn)
inactive: activity change, negative = thiol reactive [2] 0.542% [at 11.5 µM] | activity, negative = inhibition [3] 2.42% [at 11.6 µM]

CN1C(=O)c2ccccc2NC(=O)[C@]12O[C@@H]2c1ccccc1
inactive: Potency [1] | outcome [3] | outcome [4]

CCC1NC(=O)C2C(Cl)C(Cl)CN2C(=O)C(C(C)O)NC(=O)CC(c2ccccc2)NC(=O)C(CO)NC1=O (stereo not drawn)
inactive: Potency [1] | outcome [3] | outcome [4]

CCN1C[C@]2(COC(=O)c3ccccc3N3C(=O)C[C@H](C)C3=O)CC[C@H](OC)[C@@]34[C@@H]5C[C@H]6[C@H](OC)[C@@H]5[C@](O)(C[C@@H]6OC)[C@](O)([C@@H](OC)[C@H]23)[C@@H]14
inactive: Potency [1] | Potency [2] | outcome [3] | outcome [4]

CC12CCC3C(CCC4(O)CC(O)CCC34C=O)C1(O)CCC2C1=CC(=O)OC1 (stereo not drawn)
inactive: Potency [1] | Potency [2] | outcome [3] | outcome [4]

CN[C@H]1[C@H](O)[C@H](O[C@@H]2[C@@H](O)[C@H](O[C@H]3O[C@H]([C@H](C)O)[C@@H](O)[C@H](O)[C@H]3N)[C@@H](N)C[C@H]2N)OC[C@@]1(C)O
inactive: Potency [1] | Potency [2] | outcome [3] | outcome [4]

CN1C(=O)c2ccccc2NC(=O)C1Cc1ccccc1 (stereo not drawn)
inactive: Potency [1] | outcome [3] | outcome [4]

Cc1c(Cl)cccc1S(=O)(=O)Nc1nc(CC(=O)N2CCN(C)CC2)cs1
inactive: Potency [1] | Potency [2] | outcome [4]

C[C@]12CC[C@@H](O)C[C@H]1CC[C@@H]1[C@@H]2CC[C@]2(C)C(=O)CC[C@@H]12
inactive: Potency [1] | Potency [2] | outcome [3] | outcome [4]

COC(=O)C1(C)CCC(O)C2(C)c3cc(O)c(C(C)C)cc3C(O)C(OC(C)=O)C12 (stereo not drawn)
inactive: Potency [1] | outcome [3]

COC(=O)C12C(=O)C(C)(O)C(=O)C1(C)C(C)=CC1C34CCC(OC3=O)C(C)(CO)C4CCC12C (stereo not drawn)
active: Potency [2] 2.6 µM
inactive: outcome [3]

CCCCCOc1cc2c(cc1-c1cc(/C=C/C(=O)O)ccc1O)C(C)(C)CCC2(C)C
inactive: Potency [2] | outcome [3]

O=C1C[C@@H]2OCC=C3CN4CC[C@]56c7ccccc7N1[C@H]5[C@H]2[C@H]3C[C@H]46
inactive: Potency [1] | Potency [2] | outcome [3] | outcome [4]

CC1=C2C(=O)C3[C@@H](CC=C4C[C@@H](O)CC[C@@]43C)[C@@H]2CC[C@]12O[C@@H]1C[C@H](C)CN[C@H]1[C@H]2C (stereo partly drawn)
inactive: Potency [1] | Potency [2] | outcome [3] | outcome [4]
